# An excerpt weighted towards active compounds, which were near 1.9% of everything screened.
# PTHR1 agonist: activates the human parathyroid hormone receptor PTHR1. Q03431. HEK293 GP2 PTHR1 cells, GloSensor cAMP luminescence, 1 h. Potency, µM (doses to about 115 µM), inactives show at the highest dose activation, actives largely listed as activators. 410,000 tested, 0.075% active; also: potency is read from the fitted curve at half-maximal effect; nearly all actives have a fitted effect of over 55% in size
# Target sequence (Q03431 whole entry, looked up): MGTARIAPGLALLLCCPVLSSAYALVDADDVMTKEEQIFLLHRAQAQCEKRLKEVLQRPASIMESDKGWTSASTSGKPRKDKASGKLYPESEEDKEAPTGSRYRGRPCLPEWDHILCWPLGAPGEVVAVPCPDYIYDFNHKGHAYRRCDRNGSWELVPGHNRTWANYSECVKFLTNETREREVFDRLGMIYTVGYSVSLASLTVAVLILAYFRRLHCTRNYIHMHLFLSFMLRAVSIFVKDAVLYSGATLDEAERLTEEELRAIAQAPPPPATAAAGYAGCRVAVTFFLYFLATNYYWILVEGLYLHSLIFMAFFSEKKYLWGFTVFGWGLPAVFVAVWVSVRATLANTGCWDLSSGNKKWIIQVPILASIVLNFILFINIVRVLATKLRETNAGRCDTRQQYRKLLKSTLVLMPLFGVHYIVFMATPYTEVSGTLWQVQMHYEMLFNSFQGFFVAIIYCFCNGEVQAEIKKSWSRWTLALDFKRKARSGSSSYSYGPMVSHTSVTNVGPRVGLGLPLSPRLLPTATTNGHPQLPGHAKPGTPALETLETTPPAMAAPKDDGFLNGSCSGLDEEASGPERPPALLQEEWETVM
#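 HEK-293-derived GP2 cells expressing PTHR1 and a GloSensor cAMP reporter, 3,000/well, plated overnight, given luciferin plus IBMX (each 0.5 mM as added) for 1 h at 37 °C, then compound for 1 h at 37 °C. Luminescence was read after 15 min at room temperature.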
# TDP43 rescue: TDP-43 toxicity inhibition in yeast | TDP-43 expressing yeast growth rescue, BacTiter-Glo, 24 h | Potency, µM (highest dose often 46.1 µM), for the others: top-dose growth rescue (activation), usual class: activators | AID 652104 | 410,000 tested, 1.8% active; also: potency is read from the fitted curve at half-maximal effect; % of control where 0% means no effect; nearly all actives have a fitted effect of over 50% in size
#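 Yeast cells expressing TDP-43 under galactose induction are exposed to compounds for 24 hr at 30 deg C. BacTiter-Glo luminescence measures growth, so protective compounds score as activators.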
# aSyn yeast inh: alpha-synuclein toxicity inhibition in yeast | Yeast expressing alpha-synuclein, growth rescue, BacTiter-Glo, 24 h | Potency, µM (doses to about 46.1 µM), for the others: top-dose growth rescue (activation), most hits filed as activators | 370,000 tested, 0.14% active | AID 652106; also: potency is read from the fitted curve at half-maximal effect; % of control where 0% means no effect; nearly all actives have a fitted effect of over 65% in size
#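 Readout is rescue of growth in alpha-synuclein-expressing yeast, so inhibitors of toxicity appear as activators. Growth after 24 hr at 30 deg C in galactose medium is quantified by luminescence.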
# Abeta rescue: A-beta toxicity reversal in yeast; yeast expressing A-beta42, growth rescue, OD600, 48 h; response scale: 0% DMSO, 100% iron-clioquinol control; Potency, µM (series often up to 46.1 µM), most hits filed as activators; 410,000 tested, 0.063% active; AID 1347071; also: potency is read from the fitted curve at half-maximal effect; nearly all actives have a fitted effect of over 55% in size
#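 Yeast A-beta toxicity model in growth medium with pinned compounds, 48 h at 30 C; growth read as absorbance at 600 nm. Normalized to FeCl3/clioquinol equimolar mix (positive) and DMSO (negative).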
# FUS yeast rescue: FUS proteinopathy suppression in yeast | S. cerevisiae FUS-expressing, growth rescue, OD600, 24 h | Potency, µM (titrated, usually from 76.6 µM), hits mostly activators | 390,000 tested, 0.24% active | AID 1347120;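 also: potency is read from the fitted curve at half-maximal effect; plate controls were DMSO vehicle for no effect and reference control for full effect; nearly all actives have a fitted effect of over 55% in size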
#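 Read-out: OD at 600 nm after 24hr at 30C, reporting rescue of FUS-induced yeast toxicity. Cells at OD 0.005 in galactose (2%) minimal medium; compounds tested in a dilution series; CP55940 titration from 92uM final as control.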
# LDHA block: blocks human lactate dehydrogenase A | P00338 | purified LDHA, NADH/diaphorase-resazurin fluorescence; active compounds read low | activity change, % (values are at about 110 or 230 µM) | 480,000 tested, 0.15% active | AID 1347041; in the data active = activity change below about -30%; inconclusive = mostly about -25% to -30%;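 also: plate controls were DMSO wells for no effect and wells without enzyme for full effect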
#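 Resorufin fluorescence (ex540/em590), read at 0 and 20 min after diaphorase/resazurin addition, reports the NADH left after a 5 min room-temperature reaction of 2 nM human LDH5 with 0.06 mM NADH and 0.2 mM pyruvate.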
# An asterisk follows results filed as active; i = inactive; ? = inconclusive; . = not tested or not shown; ! = not active in a repeat; [ ] = dose if it differs, or a comment. Unless noted, calls follow the shape of the dose curve; as a rule, active = well fitted curve in the direction sought with a large enough effect; inconclusive = small, poorly fitted or top-dose-only effect, or another doubt; inactive = no such curve, though single readings can be large; an effect the other way counts as inactive or inconclusive.
SMILES,PTHR1 agonist,TDP43 rescue,aSyn yeast inh,Abeta rescue,FUS yeast rescue,LDHA block
CCOC(=O)c1cnc(SC2CC(=O)N(c3ccccc3)C2=O)nc1N (stereo not given),i,-9.9%,-4.0%,i,i,-8.3
O=C(Nc1ccc(Cc2ccc(NC(=O)Nc3cccnc3)cc2)cc1)Nc1cccnc1,-20.9%,0.0%,4.6%,i,i,-4.4
COc1ccc(Nc2nc(Nc3ccc(C)c(Cl)c3)c3nccnc3n2)cc1,.,.,.,.,.,3.3
Brc1ccccc1CSc1nnc(-c2cccnc2)o1,.,.,.,.,.,8.6
Cn1ccc2c(-c3ccc(CO)cc3)cc3c(c21)C1CCC3O1 (stereo not given),-17.8%,11.6%,?,i,i,-2.5
COc1ccc(NC(C)=O)cc1NC(=O)C(=O)c1c[nH]c2ccccc12,.,.,.,.,.,4.2
CCn1c(/C=C/c2ccc(O)c(O)c2)nc2ccccc2c1=O,-11.9%,6.1%,-2.4%,i,i,10.4
CCCS(=O)(=O)c1c(S(=O)(=O)CCC)c2cc(C(C)(C)C)ccn2c1C(=O)c1ccccc1,8.4%,-7.6%,.,i,17.8µM*,-0.8
CCCn1c(=O)[nH]c(=O)c2c1nc(CN1CCc3ccccc3C1)n2CCOC,.,.,.,.,.,7.2
O=C1c2nccnc2C(=O)N1Cc1ccccc1,15.0%,-10.1%,12.6µM*,i,.,0.1
COc1ccc(OC)c(NC(=O)C(=O)c2cn(CC(=O)N3CCOCC3)c3ccccc23)c1,.,.,.,.,.,13.8
COc1ccc(C(=O)/C=C/c2ccc3c(c2)OCCO3)cc1,-28.0%,20µM*,0.1%,i,i,2.3
Cc1ccc(Cl)cc1-n1ncc2c(NCCC3=CCCCC3)ncnc21,-23.3%,35.5µM*,.,i,?,2.8
COc1cccc(C(=O)NCCc2csc(-c3ccc(Cl)cc3)n2)c1,i,35.5µM*,.,i,i,0.4
CCOc1ccc(NC(=O)CN(C)C(=O)c2ccccc2OCc2cccc(C)c2)cc1OCC,-31.8%,5.7%,-6.1%,i,.,0.6
COc1ccc(CNC(=O)C(C)Cl)cc1 (stereo not given),.,.,.,.,.,-1.0
Cc1cccc(N=Nc2c(C)nn(-c3ccccc3)c2N)c1C,-7.4%,20µM*,-20.3%,i,.,0.7
COc1ccc(NS(=O)(=O)c2cc(-c3cnc(C)o3)ccc2OC)cc1,.,.,.,.,.,-1.8
Cc1ccc(SCC(=O)NCc2ccc(CS(N)(=O)=O)cc2)c(C)c1,.,.,.,.,.,-0.5
CC1CCCC(NC(=O)c2cccc(S(=O)(=O)NCc3ccccc3)c2)C1C (stereo not given),-39.4%,35.5µM*,6.7%,i,i,0.0
O=C(NCC(c1ccco1)N1CCOCC1)c1cc(=O)c2cc(Br)ccc2o1 (stereo not given),.,.,.,.,.,-30.9*
Cc1cc(C)c(S(=O)(=O)N2CCN(C(=O)c3ccc4c(c3)OCO4)CC2)c(C)c1,-20.3%,15.8µM*,9.5%,i,i,0.9
O=C(Cc1ccc(Cl)cc1)Nc1ccc(Cl)cn1,-20.3%,14.8%,-10.0%,i,i,-1.8
CCOC(=O)C1CCCN(C(=O)c2cc3c(=O)n(C)c4ccccc4c3s2)C1 (stereo not given),-22.2%,20µM*,.,i,i,-4.2
O=C(Nc1nc2c(ccc3ccccc32)s1)c1ccco1,i,5.62µM*,-1.3%,i,?,9.9
SMILES,PTHR1 agonist,TDP43 rescue,aSyn yeast inh,Abeta rescue,FUS yeast rescue,LDHA block
CCOc1cc(/C=C2/NC(=O)NC2=O)cc(Cl)c1OCc1ccc(Cl)c(Cl)c1,.,.,.,.,.,-2.8
COc1ccc(/C(N)=N/OC(=O)c2ccc3c(c2)OCO3)cc1,-13.8%,5.62µM*,-7.0%,i,i,-2.4
COc1ccc(C(=O)/C=C/c2ccc(C)cc2)c(OC)c1,.,.,.,.,.,5.6
CC1=C(C(=O)Nc2ccc(C(=O)NCc3ccc(OC(C)C)cc3)c(Cl)c2)SCCO1,.,.,.,.,.,7.0
Cc1ccc(S(=O)(=O)N2CCN(C(=O)CCOc3cc(C)ccc3C)CC2)cc1,-37.6%,35.5µM*,9.5%,i,i,-2.5
O=C(CCn1c(=O)c2cccn2c2cccnc21)N1CCN(c2cccc(Cl)c2)CC1,-54.7%,20µM*!,18.3%,i,i,-2.1
Cc1ccc(CSc2nc3c(c(SCC(=O)O)n2)CCCC3)cc1,i,35.5µM*,7.9%,i,i,4.0
S=C(N/N=C/c1ccccc1)N1CCOCC1,-24.5%,22.4µM*,-8.2%,?,.,-4.2
Cc1cccc(C)c1NC(=S)N(Cc1ccccc1)Cc1cccs1,-15.6%,35.5µM*,23.3%,i,i,-1.8
Cc1nc2c(-c3ccccc3)c(C)nn2c(C)c1CCC(=O)N1CCN(c2ccc(F)cc2)CC1,-27.7%,14.1µM*,.,i,i,-5.2
CSc1nc(N)n2nc(C(C)(C)C)cc2n1,i,17.8µM*,-14.7%,i,i,-6.0
Cc1c(C(=O)n2cnc3ccccc32)cccc1[N+](=O)[O-],-41.6%,?,-1.6%,i,i,0.5
CCOc1ccc(CN=C2NS(=O)(=O)C(c3ccc(C)c(C)c3)=C2C)cc1,.,.,.,.,.,4.1
COc1ccc(-c2ccc(=O)n(Cc3cccc([N+](=O)[O-])c3)n2)cc1,-57.6%,17.8µM*,1.0%,.,i,-6.5
CCCCCCCCN1C(=O)[C@H](CC(=O)NCc2ccc(OC)c(OC)c2)C[C@@]2(C(=O)OCC)CCC=C12,-8.8%,28.2µM*,-4.7%,i,?,3.2
COc1ccc(C(=O)O/N=C(\N)c2ccccn2)cc1,-40.1%,-0.6%,-52.9%,i,i,-4.1
O=C(NCC(c1cccs1)N1CCCCCC1)c1cc(=O)c2ccc(Br)cc2o1 (stereo not given),.,.,.,.,.,-30.6*
CC(=O)N(c1ccc2oc(=O)sc2c1)S(=O)(=O)c1cccs1,22.1%[57.5 µM],25.0%,-1.7%,i,28.2µM*,-0.2
O=C(Nc1ccc2ncccc2c1)c1ccccc1,i,-5.9%,1.9%,i,i,-4.9
O=S(=O)(NCCc1csc(-c2cccnc2)n1)c1ccc(Cl)s1,-51.2%,14.1µM*,-2.2%,11.2µM*,i,-6.3
CCN1CCN(c2ccc(NC(=O)c3ccc(OC)c(F)c3)cc2C)CC1,.,.,.,.,.,-0.2
O=c1c2ccccc2nc(/C=C/c2ccc(Br)cc2)n1CCO,4.7%,4.8%,-10.4%,i,i,-2.7
CCOC(=O)c1cnc2c(C)cccc2c1Nc1ccccc1OCC,.,.,.,.,.,-34.7*
COc1cc(-c2csc(C)n2)ccc1O,i,15.5%,-0.4%,i,i,2.3

# Screening results: PubChem, National Center for Advancing Translational Sciences (NCATS)
